Results on 40 compounds are retold here after PubChem BioAssay (Tox21).

Values without a mark were called inactive. Activity calls are given as the source filed them. Unless noted, calls come from the whole dose curve.
% is set by controls: 0 for no effect and ±100 for the full control effect.

In the first assay the target is KiSS-1 receptor (Homo sapiens) (UniProt Q969F8). Kind of assay: Human kisspeptin (KISS1R) small molecule agonists, calcium flux assay in KISS1R-HEK293 cells (AID 1920064; active = well fitted activation curve with a large enough effect in the repeat runs). Conditions: KISS1R-HEK293, calcium flux fluorescence, agonist; series mostly up to 76.8 µM. The gist of the method: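 HEK293 cells stably expressing human KISS1R were plated 18 h at 37 °C, loaded with calcium dye for 1 h at 37 °C, then given compound by pin tool. Fluorescence (Ex/Em 480/540) was read kinetically for 3 min.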
Chain of KiSS-1 receptor (Homo sapiens) (Q969F8 whole entry, looked up): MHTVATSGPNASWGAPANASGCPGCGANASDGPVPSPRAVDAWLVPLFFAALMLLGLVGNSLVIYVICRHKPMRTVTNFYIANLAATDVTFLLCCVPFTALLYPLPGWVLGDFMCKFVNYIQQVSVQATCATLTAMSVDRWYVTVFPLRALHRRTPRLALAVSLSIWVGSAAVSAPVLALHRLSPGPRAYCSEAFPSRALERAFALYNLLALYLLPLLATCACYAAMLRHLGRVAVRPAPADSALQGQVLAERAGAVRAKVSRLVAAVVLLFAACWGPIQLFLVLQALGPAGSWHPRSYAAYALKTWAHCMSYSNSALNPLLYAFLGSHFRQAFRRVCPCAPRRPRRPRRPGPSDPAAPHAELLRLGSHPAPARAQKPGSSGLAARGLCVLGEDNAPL
Turning to `CCCC1CCC(=O)O1` (stereo not given), the outcome was inactive.
With `CCN(CC)c1ccc2c(-c3ccc(S(=O)(=O)O)cc3S(=O)(=O)[O-])c3ccc(=[N+](CC)CC)cc-3oc2c1`, the outcome was inactive.
For `COc1ccc(/C=C/S(=O)(=O)NC(=O)c2ccc(C)cc2Cl)cc1`, the outcome was inactive.
With `N[C@@H](Cc1cc(I)c(O)c(I)c1)C(=O)O`, the result was inactive.
Regarding `C=CC(=O)OCC(Br)CBr` (stereo not given), the outcome was inactive.
Same read-out and setting: the value for `O=C1CCC(C2CCCCC2)CC1` was “inactive”; that for `COc1ccc(C(=O)N2CCN(CC(=O)N3CCOCC3)CC2)cc1` was “inactive”.
The same measure, in the same setting: under `COCCC(=O)OC` stands “inactive”.
Same read-out and setting: the value for `Cc1nc2ccc(Cl)cc2[nH]1` was “inactive”; that for `CC(C)(C)C(=O)C(=O)O` was “inactive”.
In the case of `COc1cccc(O)c1O`, the outcome was inactive.
The same measure, in the same setting: under `N=C1C=CC(=C(c2ccc(N)cc2)c2ccc(N)cc2)C=C1` stands “inactive”; under `O=C1c2ccccc2C(=O)C1c1ccc2ccccc2n1`, “inactive”; under `CN1CCN(C2=Nc3cc(F)ccc3Cc3ccccc32)CC1`, “inactive”.
On the same count and under the same terms, the value for `CC1=NN(c2ccc(C(=O)O)cc2)C(=O)C1` was “inactive”.
On the same count and under the same terms, the value for `Oc1ccc(Oc2ccccc2)cc1` was “inactive”.
Turning to `CC(C)(O)CCCC1=CCC(C=O)CC1` (stereo not given), the result was inactive.
Same read-out and setting: the value for `NS(=O)(=O)Cc1noc2ccccc12` was “inactive”.
The same measure, in the same setting: the value for `COc1ccc(C(=O)c2ccc(OC)cc2O)c(O)c1` was “inactive”; that for `Fc1ccc([C@@H]2CCNC[C@H]2COc2ccc3c(c2)OCO3)cc1` was “inactive”; that for `CCOC(=O)O[C@H](C)OC(=O)c1ccc2c(c1)cc(C(=O)NC1CCN(C(C)C)CC1)n2Cc1cc(-c2ccc(Cl)s2)on1` was “inactive”.
Same read-out and setting: the value for `CC1=C(/C=C/C(C)=C\C=C\C(C)=C\C(=O)O)C(C)(C)CCC1` was “inactive”.
`Cc1cccc(N(C)C(=S)Oc2ccc3c(c2)CCC3)c1`: the outcome was inactive.
On the same count and under the same terms, under `CCCC(=O)OCCC(C)C` stands “inactive”; under `COc1ccccc1NC(=O)c1cc2ccccc2cc1O`, “inactive”.
On the same count and under the same terms, under `O=C(CCBr)N1CCN(C(=O)CCBr)CC1` stands “inactive”; under `CN(C)CCC=C1c2ccccc2C=Cc2ccccc21`, “inactive”.
For the compound `O=C(O)c1cccc(Oc2ccccc2)c1`, the result was inactive.
Same read-out and setting: under `COc1ccc([C@@H]2Sc3ccccc3NC(=O)[C@@H]2O)cc1` stands “inactive”; under `Oc1ccc(C2CNCCc3c2cc(O)c(O)c3Cl)cc1` (stereo not given), “inactive”; under `CC(c1cc(C(C)(C)C)cc(C(C)(C)C)c1O)c1cc(C(C)(C)C)cc(C(C)(C)C)c1O`, “inactive”.
With `Nc1ccc(S(=O)(=O)NCc2ccccc2)cc1`, the outcome was inactive.
As to `Nc1[nH]c(=O)ncc1F`, the result was inactive.
Same read-out and setting: under `O=Cc1ccccc1[N+](=O)[O-]` stands “inactive”.
Still for that read-out and setting: under `CCC1CCC(CCC(=O)O)C1` (stereo not given) stands “inactive”.
In the case of `CCCCCCCCCCCCCCCCCC(=O)OCCCCCCCCCCCCCC(C)C`, the outcome was inactive.
Turning to `CCCCCCCCCCCCCCCCCl`, the activation is 2.27% [at 15.8 µM].
Regarding `CCCOC(=O)c1ccc(O)cc1`, the result was inactive.
Still for that read-out and setting: the value for `CC1COc2c(N3CCN(C)CC3)c(F)cc3c(=O)c(C(=O)O)cn1c23` (stereo not given) was “inactive”.
On the same count and under the same terms, the value for `CCCCS` was “inactive”.

Tested on in a further assay: not listed separately
Kind of assay: G protein-coupled receptor (GPCR) small molecule agonists, calcium flux assay: HEK293 wild type cell line counter screen (AID 1920065). As to conditions: HEK293 WT calcium flux, fluorescence, agonist mode; series mostly up to 57.6 µM. The essentials:
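Cells were plated and cultured 18 h at 37 C/5% CO2, then loaded with calcium dye for 1 h at 37 C. Compounds in DMSO were pin-transferred in agonist mode, and fluorescence (Ex/Em 480/540) was read kinetically for 3 min at 1 s intervals.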
As for `CCCC1CCC(=O)O1` (stereo not given), the outcome was inactive.
Still for that read-out and setting: the value for `CCN(CC)c1ccc2c(-c3ccc(S(=O)(=O)O)cc3S(=O)(=O)[O-])c3ccc(=[N+](CC)CC)cc-3oc2c1` was “inactive”; that for `COc1ccc(/C=C/S(=O)(=O)NC(=O)c2ccc(C)cc2Cl)cc1` was “inactive”; that for `N[C@@H](Cc1cc(I)c(O)c(I)c1)C(=O)O` was “inactive”.
On the same count and under the same terms, under `C=CC(=O)OCC(Br)CBr` (stereo not given) stands “inactive”; under `O=C1CCC(C2CCCCC2)CC1`, “inactive”; under `COc1ccc(C(=O)N2CCN(CC(=O)N3CCOCC3)CC2)cc1`, “inactive”.
As to `COCCC(=O)OC`, the result was inactive.
Still for that read-out and setting: under `Cc1nc2ccc(Cl)cc2[nH]1` stands “inactive”; under `CC(C)(C)C(=O)C(=O)O`, “inactive”.
Turning to `COc1cccc(O)c1O`, the outcome was inactive.
For the compound `N=C1C=CC(=C(c2ccc(N)cc2)c2ccc(N)cc2)C=C1`, the outcome was inactive.
On the same count and under the same terms, the value for `O=C1c2ccccc2C(=O)C1c1ccc2ccccc2n1` was “inactive”; that for `CN1CCN(C2=Nc3cc(F)ccc3Cc3ccccc32)CC1` was “inactive”.
Same read-out and setting: under `CC1=NN(c2ccc(C(=O)O)cc2)C(=O)C1` stands “inactive”; under `Oc1ccc(Oc2ccccc2)cc1`, “inactive”.
Turning to `CC(C)(O)CCCC1=CCC(C=O)CC1` (stereo not given), the result was inactive.
On the same count and under the same terms, under `NS(=O)(=O)Cc1noc2ccccc12` stands “inactive”; under `COc1ccc(C(=O)c2ccc(OC)cc2O)c(O)c1`, “inactive”; under `Fc1ccc([C@@H]2CCNC[C@H]2COc2ccc3c(c2)OCO3)cc1`, “inactive”.
In the case of `CCOC(=O)O[C@H](C)OC(=O)c1ccc2c(c1)cc(C(=O)NC1CCN(C(C)C)CC1)n2Cc1cc(-c2ccc(Cl)s2)on1`, the result was inactive.
Same read-out and setting: the value for `CC1=C(/C=C/C(C)=C\C=C\C(C)=C\C(=O)O)C(C)(C)CCC1` was “inactive”.
On the same count and under the same terms, the value for `Cc1cccc(N(C)C(=S)Oc2ccc3c(c2)CCC3)c1` was “inactive”; that for `CCCC(=O)OCCC(C)C` was “inactive”; that for `COc1ccccc1NC(=O)c1cc2ccccc2cc1O` was “inactive”.
On to `O=C(CCBr)N1CCN(C(=O)CCBr)CC1`, for which the outcome was inactive.
`CN(C)CCC=C1c2ccccc2C=Cc2ccccc21`: the outcome was inactive.
On the same count and under the same terms, under `O=C(O)c1cccc(Oc2ccccc2)c1` stands “inactive”.
The same measure, in the same setting: the value for `COc1ccc([C@@H]2Sc3ccccc3NC(=O)[C@@H]2O)cc1` was “inactive”.
Still for that read-out and setting: under `Oc1ccc(C2CNCCc3c2cc(O)c(O)c3Cl)cc1` (stereo not given) stands “inactive”; under `CC(c1cc(C(C)(C)C)cc(C(C)(C)C)c1O)c1cc(C(C)(C)C)cc(C(C)(C)C)c1O`, “inactive”.
Take `Nc1ccc(S(=O)(=O)NCc2ccccc2)cc1`: the outcome was inactive.
The same measure, in the same setting: the value for `Nc1[nH]c(=O)ncc1F` was “inactive”.
On the same count and under the same terms, the value for `O=Cc1ccccc1[N+](=O)[O-]` was “inactive”.
Same read-out and setting: the value for `CCC1CCC(CCC(=O)O)C1` (stereo not given) was “inactive”.
For `CCCCCCCCCCCCCCCCCC(=O)OCCCCCCCCCCCCCC(C)C`, the result was inactive.
In the case of `CCCCCCCCCCCCCCCCCl`, the activation is 0.033% [at 11.8 µM].
For the compound `CCCOC(=O)c1ccc(O)cc1`, the outcome was inactive.
Same read-out and setting: under `CC1COc2c(N3CCN(C)CC3)c(F)cc3c(=O)c(C(=O)O)cn1c23` (stereo not given) stands “inactive”; under `CCCCS`, “inactive”.
